The supplement of paper PMC13380429

Test system: Vero E6 infected with SARS-CoV-2
Experiment: inhibition of SARS-CoV-2 cytopathic effect; higher = more antiviral protection, active = above 15
Details: 48 h

Measured: inhibition of SARS-CoV-2 cytopathic effect

O=c1c(O)c(-c2ccc(O)cc2O)oc2cc(O)cc(O)c12 [morin]
inactive: 1 nM -1.74% | 8.33 nM -0.07% | 100 nM -0.4% | 833.33 nM -4.13% | 10000 nM 0.27%

O=C(COc1ccc(Cl)cc1)N1CCN(Cc2ccc3c(c2)OCO3)CC1 [fipexide]
inactive: 1 nM -0.21% | 8.33 nM 0.95% | 100 nM 1.92% | 833.33 nM 1.62% | 10000 nM 0.49%

O[C@H]1CC[C@H](Nc2ncc3nc(Nc4c(F)cc(F)cc4F)n([C@H]4CCOC4)c3n2)CC1
inactive: 1 nM 1.66% | 8.33 nM 2.79% | 100 nM 0.98% | 833.33 nM -0.04% | 10000 nM -3.68%

CCCCCCOc1cc2c(cc1N(C)c1ncc(C(=O)O)cn1)C(C)(C)CCC2(C)C
inactive: 1 nM -1.61% | 8.33 nM 3.1% | 100 nM 3.71% | 833.33 nM 4.08% | 10000 nM 5.06%

CCc1cccc(CC)c1NC(=O)c1nn(C)c2c1CCc1cnc(Nc3ccc(C(=O)NC4CCN(C)CC4)cc3OC(F)(F)F)nc1-2
inactive: 1 nM 1.19% | 8.33 nM 3.71% | 100 nM 1.53% | 833.33 nM 0.13% | 10000 nM 5.39%

O=C(O)c1ccc(N2N=C(Cc3ccccc3)/C(=C\c3ccc(-c4ccccc4F)o3)C2=O)cc1
inactive: 1 nM -0.59% | 8.33 nM 0.52% | 100 nM -1.43% | 833.33 nM 1.97% | 10000 nM -1.44%

Cc1cc(C(=CNc2ccc(Cl)cc2)C(=O)Nc2ccc(Cl)cc2)on1
inactive: 1 nM -1.14% | 8.33 nM -1.99% | 100 nM -2% | 833.33 nM -0.86% | 10000 nM 0.28%

C[C@@H](NCc1cc(Br)cc2nc(O)c(O)nc12)P(=O)(O)O
inactive: 1 nM -0.47% | 8.33 nM 3.65% | 100 nM -0.39% | 833.33 nM -1.72% | 10000 nM -3.97%

CCC(C)n1ncn(-c2ccc(N3CCN(c4ccc(OCC5COC(Cn6cncn6)(c6ccc(Cl)cc6Cl)O5)cc4)CC3)cc2)c1=O (stereo not given) [itraconazole]
inactive: 1 nM 2.52% | 8.33 nM 7.17% | 100 nM 2.54% | 833.33 nM -1.78% | 10000 nM -7.27%

Cc1[nH]c2ccc(F)cc2c1-c1nc2c3cccnc3c3ncccc3c2[nH]1
inactive: 1 nM 0.2% | 8.33 nM 1.01% | 100 nM 0.29% | 833.33 nM -0.86% | 10000 nM 2.7%

CC(O)(P(=O)(O)O)P(=O)(O)O [etidronic-acid]
inactive: 1 nM 0.67% | 8.33 nM -1.84% | 100 nM -1.2% | 833.33 nM 0.77% | 10000 nM 0.13%

CN(C)CCCCSC(=N)N
inactive: 1 nM -2.5% | 8.33 nM -3.4% | 100 nM -2.41% | 833.33 nM 1.23% | 10000 nM 2.12%

O=C(NC(=O)c1c(F)cccc1Cl)NC1c2ccccc2-c2ccccc21
inactive: 1 nM -0.23% | 8.33 nM -0.67% | 100 nM 1.6% | 833.33 nM 2.13% | 10000 nM 0.4%

Clc1ccc(C(Cn2ccnc2)OCc2ccc(Sc3ccccc3)cc2)c(Cl)c1 (stereo not given) [fenticonazole]
inactive: 1 nM -3.37% | 8.33 nM 3.19% | 100 nM 0.76% | 833.33 nM 0.19% | 10000 nM 2.21%

CC(=O)OCC1=C(C(=O)O)N2C(=O)[C@@H](N)[C@H]2SC1 [7-aminocephalosporanic-acid]
inactive: 1 nM -5.97% | 8.33 nM -2.34% | 100 nM -5.2% | 833.33 nM -0.34% | 10000 nM 3.59%

CCc1ccccc1OC[C@@H](O)CN[C@H]1CCCc2ccccc21
inactive: 1 nM -1.78% | 8.33 nM -0.44% | 100 nM -3.44% | 833.33 nM -0.6% | 10000 nM -4.25%

COc1ccc(-c2oc3c(CC=C(C)C)c(O)cc(O)c3c(=O)c2O)cc1 [icaritin]
inactive: 1 nM -1.11% | 8.33 nM 0.17% | 100 nM 0.02% | 833.33 nM -0.36% | 10000 nM 2.24%

CC[C@H](C)[C@H](N)C1=N[C@H](C(=O)N[C@@H](CC(C)C)C(=O)N[C@H](CCC(=O)O)C(=O)N[C@H](C(=O)N[C@H]2CCCCNC(=O)[C@H](CC(N)=O)NC(=O)[C@@H](CC(=O)O)NC(=O)[C@H](Cc3cnc[nH]3)NC(=O)[C@@H](Cc3ccccc3)NC(=O)[C@H]([C@@H](C)CC)NC(=O)[C@@H](CCCN)NC2=O)[C@@H](C)CC)CS1 [bacitracin]
inactive: 1 nM -0.71% | 8.33 nM 2.89% | 100 nM -2.3% | 833.33 nM -1.54% | 10000 nM -0.85%

O=C(c1cncc(Br)c1)N1CCC(N2CCCC2)CC1
inactive: 1 nM -1.15% | 8.33 nM -2.01% | 100 nM -1.71% | 833.33 nM -4.94% | 10000 nM 0.82%

CCCCOC(=O)c1ccc(N)cc1 [butamben]
inactive: 1 nM 3.03% | 8.33 nM 2.87% | 100 nM 2.37% | 833.33 nM 6.53% | 10000 nM 2.78%

COc1cc(N2CCC(N3CCN(C)CC3)CC2)ccc1Nc1ncnc(Nc2ccccc2S(=O)(=O)C(C)C)n1
inactive: 1 nM 1.25% | 8.33 nM -0.68% | 100 nM 1.16% | 833.33 nM 2.18% | 10000 nM -7.16%

C[C@@H](N)[C@H]1CC[C@H](C(=O)Nc2ccncc2)CC1
inactive: 1 nM -2.16% | 8.33 nM -4.44% | 100 nM -2.01% | 833.33 nM 2.02% | 10000 nM -3.54%

Cc1cc(Nc2cc(N3CCN(C)CC3)nc(Sc3ccc(NC(=O)C4CC4)cc3)n2)n[nH]1 [tozasertib]
inactive: 1 nM -0.96% | 8.33 nM -0.86% | 100 nM -0.22% | 833.33 nM 0.2% | 10000 nM -4.18%

O=C(O)CCCO
inactive: 1 nM 1.65% | 8.33 nM 2.68% | 100 nM 2.71% | 833.33 nM 1.83% | 10000 nM 1.79%

CN(C)CCCN1c2ccccc2Sc2ccccc21 [promazine]
inactive: 1 nM 2.47% | 8.33 nM -1.16% | 100 nM 0.93% | 833.33 nM 0.57% | 10000 nM -0.38%

O=C(/C=C/c1ccc(O)c(O)c1)c1ccc(O)cc1O [butein]
inactive: 1 nM -0.13% | 8.33 nM 0.3% | 100 nM 1.11% | 833.33 nM 2.97% | 10000 nM 12.1%

COc1ccc([C@@H]2CC(=O)c3c(O)cc(O)cc3O2)cc1O [hesperetin]
inactive: 1 nM 1.09% | 8.33 nM 3.18% | 100 nM 4.54% | 833.33 nM 0.97% | 10000 nM 0.11%

COC(=O)Nc1nc2cc(Sc3ccccc3)ccc2[nH]1 [fenbendazole]
inactive: 1 nM 0.07% | 8.33 nM -1.31% | 100 nM 0.21% | 833.33 nM 0.61% | 10000 nM -0.61%

CC[C@@H]([C@H](C)O)n1ncn(-c2ccc(N3CCN(c4ccc(OC[C@@H]5CO[C@@](Cn6cncn6)(c6ccc(F)cc6F)C5)cc4)CC3)cc2)c1=O [posaconazole]
inactive: 1 nM 0.11% | 8.33 nM 0.51% | 100 nM 0.36% | 833.33 nM 2.23% | 10000 nM -6.91%

CC1=C(C(=O)OC(C)C)C(c2cccc([N+](=O)[O-])c2)C(C(=O)OC2CN(C(c3ccccc3)c3ccccc3)C2)=C(N)N1 (stereo not given) [azelnidipine]
inactive: 1 nM 3.44% | 8.33 nM 1.14% | 100 nM -0.26% | 833.33 nM 0.91% | 10000 nM -6.87%

CCOC(=O)c1c(O)nc2cccc3c2c1-c1ccccc1C3=O
inactive: 1 nM 0.21% | 8.33 nM 0.57% | 100 nM 5.31% | 833.33 nM 4.72% | 10000 nM 4.09%

CN1[C@@H]2CC[C@H]1C[C@@H](OC1c3ccccc3CCc3ccccc31)C2 [deptropine]
inactive: 1 nM 0.19% | 8.33 nM 0.38% | 100 nM 1.32% | 833.33 nM -0.87% | 10000 nM 12.7%

NC(=O)c1ccc(I)c([N+](=O)[O-])c1 [iniparib]
inactive: 1 nM 0.64% | 8.33 nM 1.76% | 100 nM 0.16% | 833.33 nM 2.29% | 10000 nM 3.53%

CCCCCCCCCCCCCCCCCCCCCCCCC(=O)O [pentacosanoic-acid]
inactive: 1 nM -2.75% | 8.33 nM -2.46% | 100 nM -0.07% | 833.33 nM -0.23% | 10000 nM -2.38%

CC(C)NCC(O)c1cc(O)cc(O)c1 (stereo not given) [metaproterenol]
inactive: 1 nM -0.95% | 8.33 nM 3.21% | 100 nM 0.75% | 833.33 nM -1.4% | 10000 nM 0.75%

COc1ccccc1CN[C@H]1CCCN[C@H]1c1ccccc1
inactive: 1 nM -0.59% | 8.33 nM -1.96% | 100 nM 2.38% | 833.33 nM -1.82% | 10000 nM -3.19%

NCCc1c[nH]cn1 [histamine]
inactive: 1 nM -0.66% | 8.33 nM 1.36% | 100 nM 0.17% | 833.33 nM 1.23% | 10000 nM 1%

CC(C)C(=O)c1c(C(C)C)nn2ccccc12 [ibudilast]
inactive: 1 nM 2.15% | 8.33 nM 6.68% | 100 nM 5.43% | 833.33 nM 7.59% | 10000 nM 2.39%

COC(=O)C(c1ccccc1)C1CCCCN1 (stereo not given)
inactive: 1 nM -1.97% | 8.33 nM -1.71% | 100 nM -1.37% | 833.33 nM -1.52% | 10000 nM -0.37%

C[C@H](CCC(=O)O)[C@H]1CC[C@H]2[C@@H]3C[C@H](O)[C@@H]4C[C@H](O)CC[C@]4(C)[C@H]3CC[C@]12C [Hyodeoxycholic acid (HDCA)]
inactive: 1 nM -1.55% | 8.33 nM 0.2% | 100 nM 1% | 833.33 nM 2.52% | 10000 nM -1.93%
